Data reported in ChEMBL document CHEMBL1961873, “Compounds: GSK PKIS; Assays: Nanosyn kinase panel” (2012).

Legend:
[1] = target: Platelet-derived growth factor receptor beta (Homo sapiens) (UniProt P09619); conditions: at 1 µM;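 also: each value is a mean percent inhibition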
[2] = target: Tyrosine-protein kinase FRK (Homo sapiens) (UniProt P42685); conditions: at 0.1 µM
[3] = target: Tyrosine-protein kinase FRK (Homo sapiens) (UniProt P42685); conditions: at 1 µM
[4] = target: Protein-tyrosine kinase 2-beta (Homo sapiens) (UniProt Q14289); conditions: at 0.1 µM
[5] = target: Protein-tyrosine kinase 2-beta (Homo sapiens) (UniProt Q14289); conditions: at 1 µM
[6] = target: Proto-oncogene tyrosine-protein kinase receptor Ret (Homo sapiens) (UniProt P07949); conditions: at 0.1 µM
[7] = target: Proto-oncogene tyrosine-protein kinase receptor Ret (Homo sapiens) (UniProt P07949); conditions: at 1 µM
[8] = test system: Proto-oncogene tyrosine-protein kinase receptor Ret (Homo sapiens), P07949 [V804L]; conditions: at 0.1 µM
[9] = test system: Proto-oncogene tyrosine-protein kinase receptor Ret (Homo sapiens), P07949 [V804L]; conditions: at 1 µM
[10] = test system: Proto-oncogene tyrosine-protein kinase receptor Ret (Homo sapiens), P07949 [Y791F]; conditions: at 0.1 µM
[11] = test system: Proto-oncogene tyrosine-protein kinase receptor Ret (Homo sapiens), P07949 [Y791F]; conditions: at 1 µM
[12] = target: Macrophage-stimulating protein receptor (Homo sapiens) (UniProt Q04912); conditions: at 0.1 µM
[13] = target: Macrophage-stimulating protein receptor (Homo sapiens) (UniProt Q04912); conditions: at 1 µM
[14] = target: Proto-oncogene tyrosine-protein kinase ROS (Homo sapiens) (UniProt P08922); conditions: at 0.1 µM
[15] = target: Proto-oncogene tyrosine-protein kinase ROS (Homo sapiens) (UniProt P08922); conditions: at 1 µM
[16] = target: Proto-oncogene tyrosine-protein kinase Src (Homo sapiens) (UniProt P12931); conditions: at 0.1 µM
[17] = target: Proto-oncogene tyrosine-protein kinase Src (Homo sapiens) (UniProt P12931); conditions: at 1 µM
[18] = target: Tyrosine-protein kinase Srms (Homo sapiens) (UniProt Q9H3Y6); conditions: at 0.1 µM
[19] = target: Tyrosine-protein kinase Srms (Homo sapiens) (UniProt Q9H3Y6); conditions: at 1 µM
[20] = target: Tyrosine-protein kinase SYK (Homo sapiens) (UniProt P43405); conditions: at 0.1 µM;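 also: reported percentages are mean inhibition values for SYK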

Sequence of Proto-oncogene tyrosine-protein kinase receptor Ret (Homo sapiens) (P07949 whole entry): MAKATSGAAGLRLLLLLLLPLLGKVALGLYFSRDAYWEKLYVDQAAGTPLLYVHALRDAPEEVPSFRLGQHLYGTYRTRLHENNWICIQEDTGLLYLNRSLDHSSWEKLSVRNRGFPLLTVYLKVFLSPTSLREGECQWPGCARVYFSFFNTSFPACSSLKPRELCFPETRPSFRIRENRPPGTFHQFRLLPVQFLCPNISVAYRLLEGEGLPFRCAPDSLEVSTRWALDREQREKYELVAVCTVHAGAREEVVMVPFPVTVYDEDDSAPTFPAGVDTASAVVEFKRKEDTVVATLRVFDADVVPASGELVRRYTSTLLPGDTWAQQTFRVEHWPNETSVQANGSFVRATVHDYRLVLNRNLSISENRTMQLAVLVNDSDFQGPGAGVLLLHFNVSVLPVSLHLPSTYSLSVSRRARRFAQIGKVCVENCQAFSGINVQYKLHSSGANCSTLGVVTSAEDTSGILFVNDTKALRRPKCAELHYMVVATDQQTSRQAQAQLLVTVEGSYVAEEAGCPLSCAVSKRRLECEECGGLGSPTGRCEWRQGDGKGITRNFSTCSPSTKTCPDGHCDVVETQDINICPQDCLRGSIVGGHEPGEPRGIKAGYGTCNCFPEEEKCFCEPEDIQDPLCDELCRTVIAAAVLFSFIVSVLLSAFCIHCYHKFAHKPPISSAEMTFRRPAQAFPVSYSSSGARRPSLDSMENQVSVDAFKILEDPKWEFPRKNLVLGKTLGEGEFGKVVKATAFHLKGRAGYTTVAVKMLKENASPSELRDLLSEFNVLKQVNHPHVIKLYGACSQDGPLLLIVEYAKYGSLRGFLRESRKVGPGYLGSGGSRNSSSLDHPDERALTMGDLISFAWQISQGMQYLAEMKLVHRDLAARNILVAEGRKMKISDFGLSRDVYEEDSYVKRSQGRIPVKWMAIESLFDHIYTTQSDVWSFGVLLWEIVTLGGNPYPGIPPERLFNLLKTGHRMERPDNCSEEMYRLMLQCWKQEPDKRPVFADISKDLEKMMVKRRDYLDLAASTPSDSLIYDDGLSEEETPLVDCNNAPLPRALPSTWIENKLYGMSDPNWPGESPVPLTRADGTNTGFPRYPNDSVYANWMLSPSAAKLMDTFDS
Sequence of Proto-oncogene tyrosine-protein kinase ROS (Homo sapiens) (P08922 whole entry): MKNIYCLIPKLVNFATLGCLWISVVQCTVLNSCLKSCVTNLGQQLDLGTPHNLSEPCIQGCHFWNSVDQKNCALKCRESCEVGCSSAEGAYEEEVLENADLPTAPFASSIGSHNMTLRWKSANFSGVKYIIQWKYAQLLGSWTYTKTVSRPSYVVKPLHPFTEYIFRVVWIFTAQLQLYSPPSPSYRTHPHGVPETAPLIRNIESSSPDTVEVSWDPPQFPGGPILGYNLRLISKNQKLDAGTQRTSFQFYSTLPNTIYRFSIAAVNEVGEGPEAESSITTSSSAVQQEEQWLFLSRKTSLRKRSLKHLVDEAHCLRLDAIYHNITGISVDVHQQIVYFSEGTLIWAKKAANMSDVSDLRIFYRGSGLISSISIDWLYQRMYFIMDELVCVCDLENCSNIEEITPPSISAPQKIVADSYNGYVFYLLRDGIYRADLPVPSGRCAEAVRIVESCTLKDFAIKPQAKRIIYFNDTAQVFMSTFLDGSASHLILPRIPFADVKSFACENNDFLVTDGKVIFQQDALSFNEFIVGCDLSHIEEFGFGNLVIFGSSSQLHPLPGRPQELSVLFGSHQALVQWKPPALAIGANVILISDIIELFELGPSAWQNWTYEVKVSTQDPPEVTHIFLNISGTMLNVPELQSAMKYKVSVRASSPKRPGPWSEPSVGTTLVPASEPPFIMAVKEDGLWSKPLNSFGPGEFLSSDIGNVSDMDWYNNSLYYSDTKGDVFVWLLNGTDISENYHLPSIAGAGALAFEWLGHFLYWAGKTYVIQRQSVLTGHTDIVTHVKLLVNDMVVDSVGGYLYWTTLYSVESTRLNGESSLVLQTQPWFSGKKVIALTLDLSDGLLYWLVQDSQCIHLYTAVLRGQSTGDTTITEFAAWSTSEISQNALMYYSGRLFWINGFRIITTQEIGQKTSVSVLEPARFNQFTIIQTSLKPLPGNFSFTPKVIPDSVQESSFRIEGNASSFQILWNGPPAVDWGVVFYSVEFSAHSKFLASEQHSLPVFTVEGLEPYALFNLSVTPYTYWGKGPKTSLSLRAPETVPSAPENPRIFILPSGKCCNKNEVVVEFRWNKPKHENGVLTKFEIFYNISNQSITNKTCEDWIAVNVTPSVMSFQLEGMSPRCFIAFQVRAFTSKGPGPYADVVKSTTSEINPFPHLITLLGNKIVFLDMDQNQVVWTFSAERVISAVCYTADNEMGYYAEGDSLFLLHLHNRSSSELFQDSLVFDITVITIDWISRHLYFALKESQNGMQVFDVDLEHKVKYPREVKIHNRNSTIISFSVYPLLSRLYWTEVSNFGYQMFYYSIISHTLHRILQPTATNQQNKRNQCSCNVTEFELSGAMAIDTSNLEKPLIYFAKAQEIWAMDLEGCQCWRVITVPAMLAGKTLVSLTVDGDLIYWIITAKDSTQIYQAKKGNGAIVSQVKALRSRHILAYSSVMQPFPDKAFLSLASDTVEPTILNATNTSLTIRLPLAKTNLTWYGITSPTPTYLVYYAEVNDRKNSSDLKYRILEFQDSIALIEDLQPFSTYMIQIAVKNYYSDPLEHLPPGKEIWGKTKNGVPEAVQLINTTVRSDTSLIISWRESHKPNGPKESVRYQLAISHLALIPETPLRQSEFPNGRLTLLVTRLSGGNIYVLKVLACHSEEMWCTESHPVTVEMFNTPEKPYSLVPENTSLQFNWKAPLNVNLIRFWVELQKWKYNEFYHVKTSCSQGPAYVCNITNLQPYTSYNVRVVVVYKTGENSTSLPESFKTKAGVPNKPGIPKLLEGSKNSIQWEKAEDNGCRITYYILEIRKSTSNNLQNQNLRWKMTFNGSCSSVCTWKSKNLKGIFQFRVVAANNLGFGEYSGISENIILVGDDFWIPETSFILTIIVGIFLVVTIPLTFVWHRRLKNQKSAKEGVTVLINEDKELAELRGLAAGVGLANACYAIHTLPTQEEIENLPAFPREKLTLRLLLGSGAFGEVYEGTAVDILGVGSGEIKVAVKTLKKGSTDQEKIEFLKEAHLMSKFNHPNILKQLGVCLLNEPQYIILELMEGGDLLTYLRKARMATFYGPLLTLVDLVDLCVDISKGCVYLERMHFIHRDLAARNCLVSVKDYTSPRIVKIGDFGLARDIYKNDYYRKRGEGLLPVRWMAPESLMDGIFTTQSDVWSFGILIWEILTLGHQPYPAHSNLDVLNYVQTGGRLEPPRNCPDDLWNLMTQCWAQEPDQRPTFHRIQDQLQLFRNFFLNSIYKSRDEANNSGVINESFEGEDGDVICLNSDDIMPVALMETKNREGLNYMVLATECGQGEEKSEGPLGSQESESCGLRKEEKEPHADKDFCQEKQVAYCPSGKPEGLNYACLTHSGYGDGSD
Sequence of Proto-oncogene tyrosine-protein kinase Src (Homo sapiens) (P12931 2-536 limits assumed): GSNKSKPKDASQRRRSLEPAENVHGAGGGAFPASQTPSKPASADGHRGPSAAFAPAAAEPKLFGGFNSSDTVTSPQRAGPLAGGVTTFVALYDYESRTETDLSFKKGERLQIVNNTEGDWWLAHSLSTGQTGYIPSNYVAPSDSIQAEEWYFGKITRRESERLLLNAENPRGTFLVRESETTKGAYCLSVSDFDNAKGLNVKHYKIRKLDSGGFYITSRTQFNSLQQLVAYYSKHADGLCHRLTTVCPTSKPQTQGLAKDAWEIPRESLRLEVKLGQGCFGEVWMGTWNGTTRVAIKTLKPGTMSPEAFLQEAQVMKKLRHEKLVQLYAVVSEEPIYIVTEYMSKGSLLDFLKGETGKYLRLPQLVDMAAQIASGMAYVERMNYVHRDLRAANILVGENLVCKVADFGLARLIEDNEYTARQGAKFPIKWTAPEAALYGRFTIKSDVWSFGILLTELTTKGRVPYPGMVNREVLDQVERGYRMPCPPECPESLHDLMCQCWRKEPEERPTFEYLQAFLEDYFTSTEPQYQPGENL
Sequence of Tyrosine-protein kinase FRK (Homo sapiens) (P42685 whole entry): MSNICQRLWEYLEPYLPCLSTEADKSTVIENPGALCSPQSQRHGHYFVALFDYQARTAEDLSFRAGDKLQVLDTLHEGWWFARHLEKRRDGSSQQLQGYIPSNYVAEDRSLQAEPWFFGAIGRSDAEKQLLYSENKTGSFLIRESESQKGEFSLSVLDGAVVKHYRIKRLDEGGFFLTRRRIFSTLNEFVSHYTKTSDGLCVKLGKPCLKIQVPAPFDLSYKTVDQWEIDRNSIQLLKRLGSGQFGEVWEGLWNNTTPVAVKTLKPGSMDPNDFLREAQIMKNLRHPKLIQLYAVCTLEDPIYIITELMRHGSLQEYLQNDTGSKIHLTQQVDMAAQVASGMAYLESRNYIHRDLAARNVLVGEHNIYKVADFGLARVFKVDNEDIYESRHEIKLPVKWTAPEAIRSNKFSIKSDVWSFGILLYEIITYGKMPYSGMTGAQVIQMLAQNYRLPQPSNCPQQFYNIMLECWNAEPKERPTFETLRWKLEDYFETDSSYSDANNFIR
Sequence of Proto-oncogene tyrosine-protein kinase receptor Ret (Homo sapiens), P07949 [V804L] (P07949 whole entry V804L): as the sequence (P07949 whole entry) above, with V804L counted along it
Sequence of Tyrosine-protein kinase Srms (Homo sapiens) (Q9H3Y6 whole entry): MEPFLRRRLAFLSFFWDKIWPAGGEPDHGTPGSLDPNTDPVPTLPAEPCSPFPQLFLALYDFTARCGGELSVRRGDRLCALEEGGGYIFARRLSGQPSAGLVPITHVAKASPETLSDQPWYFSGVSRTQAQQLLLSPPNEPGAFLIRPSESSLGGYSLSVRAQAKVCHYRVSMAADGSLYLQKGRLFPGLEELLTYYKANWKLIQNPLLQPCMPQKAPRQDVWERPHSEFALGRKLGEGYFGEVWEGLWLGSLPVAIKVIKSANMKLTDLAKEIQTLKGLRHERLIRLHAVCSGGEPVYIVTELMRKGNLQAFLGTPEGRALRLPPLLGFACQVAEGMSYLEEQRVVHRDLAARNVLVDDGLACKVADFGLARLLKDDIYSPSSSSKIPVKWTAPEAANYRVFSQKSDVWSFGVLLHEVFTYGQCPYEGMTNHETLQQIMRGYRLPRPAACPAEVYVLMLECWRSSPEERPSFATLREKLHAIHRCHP
Sequence of Proto-oncogene tyrosine-protein kinase receptor Ret (Homo sapiens), P07949 [Y791F] (P07949 whole entry Y791F): as the sequence (P07949 whole entry) above, with Y791F counted along it

SMILES | inhibition [1] [%] | inhibition [2] [%] | inhibition [3] [%] | inhibition [4] [%] | inhibition [5] [%] | inhibition [6] [%] | inhibition [7] [%] | inhibition [8] [%] | inhibition [9] [%] | inhibition [10] [%] | inhibition [11] [%] | inhibition [12] [%] | inhibition [13] [%] | inhibition [14] [%] | inhibition [15] [%] | inhibition [16] [%] | inhibition [17] [%] | inhibition [18] [%] | inhibition [19] [%] | inhibition [20] [%]
Fc1ccc(-c2ncn(C3CCNCC3)c2-c2ccnc(Oc3ccc(F)c(F)c3)n2)cc1 | 10.6 | 2.06 | 2.77 | 4.15 | 11.9 | 3.19 | 7.38 | 4.74 | 11.2 | 7.7 | 9.54 | 4.15 | 2.54 | 5.19 | 4.41 | 5.82 | 7.25 | -3.17 | -3.06 | -1.2
COc1cc(C)c(N(C)C(=O)CN(C)C)cc1Nc1nc(Nc2cccc(F)c2C(N)=O)c2cc[nH]c2n1 | 2.38 | -0.14 | 1.16 | 14.7 | 45.8 | 6.8 | 3.71 | 8.2 | 4.18 | 3.57 | 0.99 | 5.06 | 8.44 | 15.3 | 51.2 | 3.62 | 5.62 | -0.25 | -1.33 | -0.33
CN1CCN(CCCNc2nc3ccc(Oc4ccc(NC(=O)Nc5cc(C(F)(F)F)ccc5F)cc4)cc3[nH]2)CC1 | 25.8 | -0.13 | 5.78 | 6.22 | 7.87 | 76.2 | 86.2 | 38.8 | 74.9 | 65.8 | 83.9 | -2.7 | 5.53 | 5.6 | 9.76 | 4.89 | 3.58 | 2.32 | 0.43 | 0.25
C[C@@H](Oc1cc(-n2cnc3ccc(OCC4CCN(C)CC4)cc32)sc1C(N)=O)c1ccccc1Cl | 84.7 | 3.53 | 3.93 | 5.71 | 13.7 | 6.25 | 18.2 | 5.76 | 16.7 | 8.22 | 20.1 | 0.85 | 13.1 | 10.2 | 21.6 | 11.9 | 33.2 | -3.18 | -0.97 | -0.18
O=C1Nc2ccc(I)cc2C1=Cc1cc(Br)c(O)c(Br)c1 | 2.27 | 2.55 | 4.15 | 5.41 | 3.05 | 5.98 | 7.84 | 1.81 | 12 | 6.36 | 5.79 | 8.18 | 13.2 | 6.23 | 8.1 | 8.18 | 14.2 | 2.19 | 27.2 | 1.97
Fc1ccc(-c2ncn(C3CCNCC3)c2-c2ccnc(Oc3ccc(Oc4ccccc4)cc3)n2)cc1 | 3.75 | 2.37 | 2.86 | 3.19 | 6.71 | 2.36 | 5.4 | 3.16 | 7.16 | 15.6 | 4.3 | 0.16 | 0.94 | 12.1 | 11 | 10.9 | 15.3 | -1.67 | -1.36 | 0.87
COc1cc(Nc2ncc3c(C)nc(-c4cccc(Oc5ccccc5)c4)n3n2)cc(OC)c1OC | 10.4 | 0.9 | 0.75 | 5.25 | 6.67 | 4.22 | 29.1 | 8.26 | 43 | 3.87 | 12.9 | 2.03 | 2.13 | 13.1 | 14.7 | -4.09 | 21.7 | 0.72 | -0.11 | 0.87
CS(=O)(=O)CCNCc1ccc(-c2ccc3ncnc(Nc4ccc(OCc5ccccc5)c(Br)c4)c3c2)o1 | 7.34 | 2.64 | 3.25 | 3.86 | 10.1 | 7.14 | 4.94 | 2.03 | 4.43 | 9.28 | 15.1 | 4.89 | 6.32 | 4.46 | 10.1 | 6.71 | 6.55 | -0.64 | 2.32 | -1.09
Cc1ccc(NC(=O)c2ccoc2)cc1-c1ccc(C(=O)NCC2CC2)cc1 | -0.8 | 0.1 | 2.51 | 0.3 | -0.07 | 5.24 | 0.04 | 1.71 | 2.38 | 1.45 | 4.03 | -2.83 | -3.5 | 0.21 | -0.03 | 5.81 | 4.32 | -1.74 | -2.77 | -1.35
c1ccc(Oc2ccc(Nc3ncc(-c4ccccc4)o3)cc2)cc1 | 10.3 | -0.25 | 1.21 | 6.6 | 8.05 | 5.96 | 3.49 | 4.18 | 6.54 | 5.06 | 6.74 | 4.82 | 2.2 | 4.48 | 5.71 | -4.51 | 3.93 | 0.57 | 1.29 | -7.24
CCc1cccc(CC)c1/C=C/c1cncc(C(=O)NC)c1 | 9.24 | 0.72 | 2.05 | 4.52 | 5.62 | 6.73 | 7.18 | – | 3.16 | 5.49 | 2.43 | -0.25 | 6 | 2.24 | 4.93 | 2.97 | 10.2 | 0.35 | -0.17 | -3.77
CCc1nccc2c1nc(-c1nonc1N)n2CC | 14 | 0.24 | -0.39 | 3.87 | 0.03 | 0.76 | 9.96 | 4.16 | 1.71 | 3.64 | 13.1 | -3.47 | 4.96 | 3.74 | 5.33 | -0.62 | 10.1 | -1.58 | -3.49 | -1.01
O=C(NCC1CC1)c1ccc(-c2cccc(C(=O)NC3CC3)c2)cc1 | 8.57 | 1.88 | 0.07 | 1.01 | 8.49 | 3.9 | 7.06 | 1.77 | 7.1 | 8.82 | 24.5 | 4.01 | 0 | 3.69 | 6.33 | 2.23 | 7.22 | -2.13 | -0.43 | -0.53
COc1cc(Nc2ncc3c(C)nc(-c4cccc(C(F)(F)F)c4)n3n2)cc(OC)c1OC | 38 | 1.36 | 0.31 | 11.8 | 39.6 | 7.14 | 39.1 | 16.7 | 57.4 | 8.01 | 31.8 | -0.28 | 6.04 | 6.64 | 10.5 | 22.6 | 74.4 | 1.58 | 0.29 | -1.19
Cc1ccc(C(=O)NC(C)C)cc1-c1ccc(C(=O)NCC2CC2)cc1 | 2.4 | 0.01 | -0.89 | -7.76 | – | 2.09 | 0.64 | -0.26 | -0.17 | -0.71 | -0.37 | -4.49 | 0.06 | -1.39 | 0.55 | -4.72 | -6.71 | -2.42 | 2.24 | -0.72
C#Cc1cccc(Nc2ncnc3ccc(OCCCCNCCS(C)(=O)=O)cc23)c1 | 20.5 | 5.22 | 4.16 | 12.1 | 10.3 | 14.3 | 18.9 | 4.06 | 11.9 | 17.9 | 31.3 | 1.53 | 7.33 | 3.71 | 8.09 | 1.2 | 17.9 | 0.83 | 5.07 | -6.78
O=C(Nc1n[nH]c2cc(-c3ccccc3)ccc12)C1CC1 | 13.3 | 2.92 | 2.17 | 11.3 | 7.93 | 4.67 | 5.93 | 1.54 | 0.17 | 4.42 | 10.6 | 3.18 | 5.31 | 6.26 | 7.64 | 0.33 | 10.7 | -0.84 | 3.11 | -3.33
COc1ccc2ncn(-c3cc(O[C@H](C)c4ccccc4Cl)c(C(N)=O)s3)c2c1 | 18.7 | 3.26 | 4.73 | 6.17 | 9.58 | – | 9.64 | 2.37 | 7.27 | 5.2 | 8.71 | 2.64 | 3.04 | 6.54 | 10.9 | 6.13 | 5.73 | -3.68 | -2.35 | -1.79
NS(=O)(=O)c1ccc(N/N=C2\C(=O)Nc3ccc(-c4cnco4)cc32)cc1 | 50.4 | 1.59 | 1.95 | 9.59 | 19.7 | 7.98 | 29 | 15 | 54 | 8.71 | 31.9 | 7.46 | 4.84 | 6.83 | 9.22 | 3.76 | 20.5 | 0.38 | 0.29 | 0.72
C[C@@H](Oc1cc(-n2cnc3ccc(OC4CCN(C)CC4)cc32)sc1C(N)=O)c1ccccc1Cl | 70.8 | 3.35 | 3.66 | 4.13 | 11.7 | 3.19 | 16.5 | 2.32 | 15.8 | 6.79 | 22 | 0.07 | 9.84 | 8.31 | 15.5 | 10.3 | 18.7 | -0.74 | -2.64 | -0.76
O=C(Nc1ccc(Oc2ccc3[nH]c(NC(=O)c4ccccc4)nc3c2)cc1)Nc1cc(C(F)(F)F)ccc1F | 31.1 | 1.86 | 2.1 | 5.27 | 14.2 | 62.6 | 90.2 | 25.4 | 78.7 | 38.6 | 87 | 0.56 | 5.31 | 4.24 | 11.4 | 4.33 | 11.2 | 1.78 | 4.56 | -1
CCS(=O)(=O)c1ccc(OC)c(Nc2ncc(-c3cccc(-c4ccccc4F)c3)o2)c1 | 63.6 | 0.61 | 11.7 | 7.79 | 0.8 | 15.4 | 54.4 | 3.52 | 9.78 | 10.1 | 51.1 | 2.4 | 5.56 | 14.2 | 54.9 | 12.6 | 74.5 | 8.12 | 30.3 | -3.99
Nc1nccc(-c2c(-c3ccc(F)cc3)ncn2C2CCC(O)CC2)n1 (configuration not stated) | 30.3 | -0.89 | 5.08 | -2.8 | 2.44 | 3.09 | 19.3 | 0.11 | 5.11 | 3.7 | 25.2 | 3.96 | 13.3 | 28.6 | 76.4 | 0.34 | 18.3 | -0.15 | 2.5 | -1.99
Cc1nnc(-c2ccc(C)c(-c3ccc(C(=O)NCc4ccc(Cl)cc4)cc3)c2)o1 | 3.27 | 1.52 | 2.43 | 6.59 | 10.6 | 8.83 | 2.3 | 2.03 | 2.91 | 1.1 | 7.75 | 1.1 | 2.52 | 4.75 | 7.75 | -1.25 | 7.15 | -2.08 | -0.92 | -5.79
COc1cc(N2CCN(C(C)C)CC2)ccc1Nc1nc(Nc2ccc(F)cc2C(=O)NC[C@@H](O)CO)c2cc[nH]c2n1 | 5.07 | 2.85 | 4.03 | 87.3 | 96.5 | 5.61 | 8.19 | 5.31 | 18.4 | 6.02 | 13.9 | 7.42 | 2.76 | 17.8 | 60 | 3.75 | 9.14 | -2.12 | -0.49 | -1.02
Cc1ccc(C(=O)NC2CCC2)cc1-c1ccc(C(=O)NCC2CC2)cc1 | 4.37 | 1.45 | 0.56 | 4.2 | 4.27 | 7.54 | 8.34 | 4.17 | -0.01 | 2.44 | 2.67 | 5.75 | 4.87 | 3.25 | 2.72 | 1.78 | 4.45 | -2.12 | -0.59 | -0.95
CN(C)CCOc1ccc(-c2cc(-c3ccc4c(c3)CCC4=NO)c(-c3ccncc3)o2)cc1 | 9.14 | -1.02 | 0.49 | -7.75 | 0.57 | 3.54 | 1.85 | 0.61 | 1.37 | -1.98 | 9.08 | -0.03 | 22.4 | -1.28 | 0.64 | 1.1 | 2.61 | 3 | 3.76 | 0.85
